miR-122 inh: raises miR-122 sensor activity in Huh7 cells. Huh7 psiCHECK-miR122 Renilla luciferase sensor, 48 h. activation, % at 12.5 µM. 340,000 tested, 0.14% active. AID 623901;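 active = mean activation of 30% or more, with every replicate also reaching 30%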;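 note: higher luciferase signal means stronger suppression of miR-122 activity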
Large screens that a line does not name were inactive. Many of the other results were omitted from the sample, so hits are more common in it than they were.

O=c1c2ccccc2nc(/C=C/c2ccc([N+](=O)[O-])o2)n1-c1ccc(O)cc1	none
CC12CCC3C(CCC4(O)CC(O)CCC34C=O)C1(O)CCC2C1=CC(=O)OC1 (stereo unspecified)	none
CC(C)C(NC(=O)C(C(C)C)N(C)C)C(=O)N(C)C(C(=O)N1CCCC1C(=O)N1CCCC1C(=O)NCc1ccccc1)C(C)C (stereo unspecified)	none
COc1ccc2c(c1)c(CCN)c(C)n2Cc1ccccc1	miR-122 inh 51.6
c1ccc(-c2cc(-c3ccccc3)[n+](-c3ccccc3)c(-c3ccccc3)c2)cc1	miR-122 inh 59.2
Oc1ccc(/C=N/NP(=S)(c2ccccc2)c2ccccc2)cc1	none

Screening data from PubChem BioAssay.
